# NSD2 HMT inh: inhibitors of human histone methyltransferase NSD2. 0.54% of 310,000 active. inhibition, % at 12.5 µM. AID 743445. O96028. NSD2 peptide methylation, AlphaScreen, 120 min
# Target sequence (O96028 whole entry, looked up): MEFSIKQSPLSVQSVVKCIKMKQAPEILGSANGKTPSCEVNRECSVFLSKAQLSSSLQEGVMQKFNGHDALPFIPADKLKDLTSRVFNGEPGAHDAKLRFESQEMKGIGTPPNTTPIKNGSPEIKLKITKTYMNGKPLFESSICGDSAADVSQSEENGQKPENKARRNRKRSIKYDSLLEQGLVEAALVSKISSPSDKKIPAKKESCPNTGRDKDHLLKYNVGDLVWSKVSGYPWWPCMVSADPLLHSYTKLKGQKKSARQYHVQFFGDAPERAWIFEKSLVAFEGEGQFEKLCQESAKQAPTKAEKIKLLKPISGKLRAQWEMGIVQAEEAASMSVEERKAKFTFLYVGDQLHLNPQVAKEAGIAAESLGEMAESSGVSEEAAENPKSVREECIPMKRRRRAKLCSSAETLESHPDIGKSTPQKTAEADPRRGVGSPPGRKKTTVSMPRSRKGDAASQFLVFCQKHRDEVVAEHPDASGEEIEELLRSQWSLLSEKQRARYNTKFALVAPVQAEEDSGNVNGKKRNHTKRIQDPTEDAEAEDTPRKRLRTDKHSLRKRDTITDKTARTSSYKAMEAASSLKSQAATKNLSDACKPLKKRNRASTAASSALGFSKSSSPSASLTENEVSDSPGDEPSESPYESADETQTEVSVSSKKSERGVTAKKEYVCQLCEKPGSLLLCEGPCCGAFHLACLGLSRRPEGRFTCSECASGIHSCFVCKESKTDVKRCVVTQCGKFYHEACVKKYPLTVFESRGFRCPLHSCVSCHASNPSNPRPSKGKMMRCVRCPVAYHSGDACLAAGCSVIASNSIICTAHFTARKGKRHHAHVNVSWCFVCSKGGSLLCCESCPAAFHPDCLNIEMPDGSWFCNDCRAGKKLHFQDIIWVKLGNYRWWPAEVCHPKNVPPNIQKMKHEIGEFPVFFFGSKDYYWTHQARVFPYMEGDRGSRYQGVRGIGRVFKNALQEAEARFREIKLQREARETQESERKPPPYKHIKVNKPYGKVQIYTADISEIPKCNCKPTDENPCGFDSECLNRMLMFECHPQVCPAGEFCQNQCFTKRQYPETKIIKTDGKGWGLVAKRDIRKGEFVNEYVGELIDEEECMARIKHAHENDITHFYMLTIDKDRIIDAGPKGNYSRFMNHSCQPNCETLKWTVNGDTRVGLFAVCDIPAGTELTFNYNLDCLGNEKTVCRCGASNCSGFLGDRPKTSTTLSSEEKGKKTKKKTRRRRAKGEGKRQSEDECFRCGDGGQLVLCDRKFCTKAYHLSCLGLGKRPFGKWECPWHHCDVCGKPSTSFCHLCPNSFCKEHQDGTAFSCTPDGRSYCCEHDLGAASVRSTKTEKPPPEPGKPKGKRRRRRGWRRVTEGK
# MITF act: MITF TRPM1 promoter activation in melanoma cells | activation, % at 12.5 µM | SK-MEL-5 TRPM1-promoter luciferase, 24 h; % of positive control, neutral wells = 0 | 0.75% of 300,000 active;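 active = mean activation of at least 80% with every replicate also reaching 80%; inconclusive = mean reaches 80% but some replicate falls short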;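 note: 0% = neutral control wells and 100% = parthenolide positive control wells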
# miR-122 sensor: blocks miR-122 activity in Huh7 sensor cells; AID 602342; Huh7 miR-122 Renilla luciferase sensor, 48 h; neutral wells = 0, positive control = 100; 0.3% of 340,000 active; activation (reporter increase), % at 12.5 µM;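 active = mean replicate activation score at least 90 and every replicate individually at or above 90; inconclusive = only one of the two criteria met; inactive = neither criterion met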;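 note: higher luciferase means less miR-122 activity so hits act as miR-122 inhibitors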
# GSIS activator: primary screen for activators of insulin secretion dependent on glucose, INS-1E cells, GLuc reporter luminescence | 0.61% of 370,000 active | activation, % at 16.6 µM | AID 743287 | INS-1E GLuc reporter insulin secretion, 2-3 h;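 active = lowest replicate activation of at least 40%, so every replicate reaches that level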;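 note: 0% = median of neutral control wells and 100% = median of IBMX positive control wells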
# Wnt bcat act: activators of Wnt/beta-catenin signaling; Wnt/beta-catenin reporter cell assay, activator, plate reader; activation, % at 9.35 µM; 1.2% of 300,000 active; AID 743398; in the data active = activation above about 30%, passing the limit was not always enough; inconclusive = no clear call, values can overlap the other calls;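 note: 0% = neutral control wells and 100% = positive control wells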
# Dyrk1A ADPGlo: inhibitors of rat Dyrk1A kinase; 0.43% of 310,000 active; Q63470; ADP-Glo luminescence, NFATc1 peptide; inhibition, % at 12.5 µM;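 note: plate controls were vehicle with enzyme for no effect and no enzyme for full effect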
# * = called active by the depositor; ? = inconclusive; . = no result shown; [ ] = dose if it differs, or a comment. A selection: hits, their analogues and other compounds. The true share with any hit is near 2.4%. Cut-off read from the data, not from the text of the source, unless noted: active = inhibition above about 50%; inactive = the rest.
SMILES,NSD2 HMT inh,MITF act,miR-122 sensor,GSIS activator,Wnt bcat act,Dyrk1A ADPGlo
Cc1ccc(OCc2nnc(SCC(=O)NC3CCCCC3)n2C)cc1,-2,2,2,.,.,2
COc1ccc(S(=O)(=O)N(C)C[C@H]2Oc3ccc(NC(=O)Nc4ccc(C(F)(F)F)cc4)cc3C(=O)N([C@@H](C)CO)C[C@H]2C)cc1,.,.,111*[16.7 µM],-8,.,.
Cc1ccc([N+](=O)[O-])cc1S(=O)(=O)Nc1cccc(-c2ccc(N3CCOCC3)nn2)c1,3,88*,.,4,14,14
CCC(=O)Nc1cccc(-c2ccc(N3CCN(C)CC3)nn2)c1,6,85*,8,.,.,-3
C/C=C/c1cnc2c(c1)C(=O)N([C@H](C)CO)C[C@H](C)[C@@H](CN(C)C(=O)Cc1ccccc1)O2,.,.,-10[16.7 µM],14,.,.
COc1cc(SC)ccc1C(=O)Nc1ccc(C)cc1,-9,14,.,8,50*,.
COc1ccc2cc(CCNC(=O)c3ccco3)c(=O)[nH]c2c1,-2,54,1,16,34*,1
CCS(=O)(=O)N1CC2(CN(Cc3ccccc3OC)[C@H](CO)c3c2c2ccc(OC)cc2n3C)C1,.,.,.,-12,.,.
C[C@@H]1CN([C@H](C)CO)C(=O)c2cc(N(C)C)ccc2O[C@@H]1CN(C)Cc1ccncc1,.,.,0[16.7 µM],4,.,.
CCCCOc1ccc(C(=O)N=c2sccn2C)cc1OC,0,?,.,-10,37*,4
Cc1ccc(C(=O)Nc2ccc(SC(F)F)cc2)s1,-9,83*,.,-6,11,1
COc1ccccc1Cn1c(=O)oc2ccccc21,-4,.,-6,43*,-1,.
CCOc1ccc(Cc2nc(-c3nonc3N)no2)cc1OCC,-1,1,5,22,.,2
COc1ccc(/C=N/Nc2ccc(C(F)(F)F)cc2[N+](=O)[O-])cc1,-2,-16,.,45*,-1,-5
Cc1ccc(-c2csc(N3C(=N)SCC3=O)n2)cc1,.,.,.,13,50*,.
C[C@@H](O)C#Cc1cnc2c(c1)C(=O)N([C@@H](C)CO)C[C@H](C)[C@@H](CN(C)C(=O)CC1CC1)O2,.,.,2[16.7 µM],2,.,.
C[C@@H]1CCCCO[C@@H](CN(C)S(=O)(=O)c2cccs2)[C@H](C)CN([C@H](C)CO)C(=O)c2cc(NS(=O)(=O)c3cn(C)cn3)ccc2O1,.,.,-5[16.7 µM],12,.,.
Clc1cnc(N/N=C/c2cccs2)c(Cl)c1,-1,?,-7,.,.,4
CCCNc1nc(C)nc2c1cnn2CCc1ccccc1,-1,60,.,22,.,8
COc1ccc(S(=O)(=O)Nc2ccccc2C(F)(F)F)cc1,.,-12,6,.,.,-1
CCCNC(=O)N1C[C@@H](C)[C@H](OC)CN(C)C(=O)c2ccc(NC(C)=O)cc2OC[C@@H]1C,.,.,.,8,.,.
Cc1ccc(NS(=O)(=O)c2csc(C(N)=O)c2)cc1C,-5,13,99*,1,-4,-2
CCCc1cc(C(=O)Nc2ccc(C)cc2)no1,.,.,-2,.,56*,0
O=C(OCC(=O)c1ccc[nH]1)c1ccc(C(F)(F)F)cc1,1,13,-8,-4,-7,.
COCC(=O)N(C)C[C@@H]1Oc2ncc(-c3ccc(F)cc3)cc2C(=O)N([C@H](C)CO)C[C@@H]1C,.,.,0[16.7 µM],-1,.,.
SMILES,NSD2 HMT inh,MITF act,miR-122 sensor,GSIS activator,Wnt bcat act,Dyrk1A ADPGlo
Cc1cccc(-c2ncc(S(=O)(=O)C(C)(C)C)c(N)n2)c1,-1,94*,.,-2,35*,5
O=C(CC1CC1)Nc1ccc2c(c1)[C@@H]1C[C@@H](CC(=O)N3CCc4ccccc4C3)O[C@H](CO)[C@@H]1O2,.,.,-5[16.7 µM],11,.,.
CCOc1ccc(NC(=O)COC(=O)Cn2cnnn2)cc1OCC,-3,-4,17,44*,1,4
CC(C)c1ccc(/C=N/Nc2ccc(C(=O)O)cc2)cc1,.,-67,.,-5,-26,-3
COCC(=O)Nc1ccc2c(c1)OC[C@H](C)N(C(=O)CC1CC1)C[C@H](C)[C@@H](OC)CN(C)C2=O,.,.,.,10,.,.
CC(=O)Nc1ccc2nc(C3CC3)n(Cc3ccc(Cl)cc3)c(=O)c2c1,2,43,0,-11,-2,3
Cc1cc2nc(C3CCCN(C(=O)NCc4ccccc4)C3)[nH]c2cc1C (stereo not drawn),4,39,-1,.,46*,2
O=C(C[C@@H]1C[C@@H]2c3cc(NS(=O)(=O)c4ccc(F)cc4)ccc3O[C@@H]2[C@@H](CO)O1)NCC1CC1,.,.,-1[16.7 µM],-4,.,.
O=C(c1ccccc1)c1ccc2ccccc2n1,-2,33,0,50*,.,-3
Fc1ccc2nc3[nH]c4ccccc4c3nc2c1,-2,.,0,47,100*,23
COc1ccc(S(=O)(=O)N2CCC(C(N)=O)(N3CCCCC3)CC2)cc1OC,-3,-4,0,71*,0,-6
Cc1ccc(C)c(OCc2nc3ccccc3[nH]2)c1,-2,69,-1,4,46*,-1
Clc1ccccc1CSc1nc2ccncc2[nH]1,.,67,14,-32,39*,-3
COc1ccc(/C=C/C(=O)O)cc1COc1cccc(C)c1,0,-2,-4,47*,.,1
COc1ccccc1-c1cnn2c(NC3CCCC3)cc(C)nc12,.,140*,.,-17,25,0
COc1ccccc1N1CCN(/N=C\c2ccc(C)o2)CC1,-2,54,-8,.,42*,7
O=C(Nc1ccc(N2CCOCC2)c(Cl)c1)c1ccc(Br)o1,-2,106*,-5,.,53*,18
CC1(C)CC(NC(=O)c2ccccn2)CC(C)(C)N1O,-1,1,3,6,56*,-1
COc1ccc2c3c(n(C)c2c1)[C@H](CO)NCC31CCN(Cc2ccc(-c3ccccn3)cc2)CC1,.,.,.,19,.,.
Cc1ccc(C(=O)Nc2ccc(NC(=O)c3ccco3)c(C)c2)cc1,-2,91*,0,1,13,0
COc1ccc(C(=O)/C=C/c2ccc(N(C)C)cc2)c(OC)c1,-9,.,212*,-13,1,3
Cc1ccc(CNC(=O)Cn2c(=O)c3sccc3n(Cc3ccc([N+](=O)[O-])cc3)c2=O)cc1,-1,-7,.,42*,-3,-5
CCSc1ccc(NC(=O)c2cccnc2)cc1,-2,.,-3,.,37*,-4
CCC(C)NC(=O)c1cc2c(=O)n3ccccc3nc2s1 (stereo not drawn),-6,30,-12,15,9,4
O=C(N[C@H]1CC[C@H](CCn2cc(-c3ccc(F)cc3)nn2)O[C@@H]1CO)c1cnccn1,.,.,.,-5,.,.
COc1ccccc1OCc1cc(C(=O)N2CCN(C)C(c3ccccc3)C2)no1 (stereo not drawn),3,26,-1,1,41*,1
CCCC#Cc1ccc([C@H]2[C@H]3CN(C(=O)c4cccc(F)c4)CC(=O)N3[C@H]2CO)cc1,.,.,.,-4,.,.
Cc1cc(C)nc(N/C(=N\S(=O)(=O)Cc2ccccc2)Nc2ccccc2Br)n1,39,1,180*,-1,-7,.

# From PubChem BioAssay
